Experimental findings from PMC7862700, “An all-to-all approach to the identification of sequence-specific readers for epigenetic DNA modifications on cytosine” are described below.

Assay in all cases: DAPPL (digital affinity profiling via proximity ligation, sequencing); 10 mM Tris-HCl pH 7.5, 50 mM NaCl, 1 mM DTT, 4% glycerol, room temperature, 30 min; GST-TFs on glutathione beads, 16-mer random dsDNA library, 0.1% formaldehyde crosslink after washing; high values mean tight binding
Common to all, as to conditions: protein: recombinant; tags: N-terminal GST; dsDNA, one strand shown

The target in one assay is T1, FEV (Homo sapiens, UniProt Q99581 1-238).
T1 sequence: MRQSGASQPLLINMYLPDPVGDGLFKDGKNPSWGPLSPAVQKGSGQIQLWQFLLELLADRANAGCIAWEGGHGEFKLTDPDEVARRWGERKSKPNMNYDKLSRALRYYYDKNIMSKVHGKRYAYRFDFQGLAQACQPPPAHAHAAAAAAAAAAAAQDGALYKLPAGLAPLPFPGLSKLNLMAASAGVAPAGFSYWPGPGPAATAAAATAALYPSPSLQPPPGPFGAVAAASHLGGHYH
The procedure, abridged: (§1)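 Binding signal is given per hexamer as its read frequency for a factor divided by its frequency in the tag-only sample. GST-fused human transcription factors were expressed in yeast, captured on glutathione beads, barcoded with DNA and pooled with that sample, then incubated with 200 nmole of a 16-mer random double-stranded DNA library in Tris/NaCl/DTT/glycerol buffer for 30 min at room temperature. The pools were then washed, crosslinked, proximity-ligated, amplified by PCR and sequenced on an Illumina NextSeq500.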

The target of another assay is ETV5 (Homo sapiens, UniProt P41161 1-510). The essentials:
as §1

The target of another assay is T2, SPIC (Homo sapiens, UniProt Q8N5J4 1-248).
T2 sequence: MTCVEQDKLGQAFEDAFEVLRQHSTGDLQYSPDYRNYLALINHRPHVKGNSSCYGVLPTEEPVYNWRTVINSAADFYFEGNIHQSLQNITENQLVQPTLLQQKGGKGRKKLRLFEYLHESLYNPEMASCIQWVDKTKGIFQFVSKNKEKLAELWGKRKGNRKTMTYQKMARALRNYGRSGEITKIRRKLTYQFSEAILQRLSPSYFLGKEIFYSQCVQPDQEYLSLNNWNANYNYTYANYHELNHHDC
The essentials:
as §1

The target of a further assay is ELF4 (Homo sapiens, UniProt Q99607 1-663). The essentials:
as §1

For another assay, the target named is T3, ELK4 (Homo sapiens, UniProt P28324-2 1-405).
T3 sequence: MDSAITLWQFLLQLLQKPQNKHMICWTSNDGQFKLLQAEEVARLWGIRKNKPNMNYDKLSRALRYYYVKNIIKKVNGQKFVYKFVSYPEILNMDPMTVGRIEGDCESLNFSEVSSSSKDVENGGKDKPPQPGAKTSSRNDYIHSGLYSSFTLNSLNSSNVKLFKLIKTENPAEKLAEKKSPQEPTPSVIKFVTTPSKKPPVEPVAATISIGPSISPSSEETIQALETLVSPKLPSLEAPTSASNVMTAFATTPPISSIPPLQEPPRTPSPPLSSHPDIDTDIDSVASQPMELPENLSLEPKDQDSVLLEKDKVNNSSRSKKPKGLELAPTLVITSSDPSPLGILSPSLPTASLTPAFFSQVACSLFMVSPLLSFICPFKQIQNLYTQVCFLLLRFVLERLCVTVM
The essentials:
as §1

The target in another assay is T4, ETV2 (Homo sapiens, UniProt O00321 1-342).
T4 sequence: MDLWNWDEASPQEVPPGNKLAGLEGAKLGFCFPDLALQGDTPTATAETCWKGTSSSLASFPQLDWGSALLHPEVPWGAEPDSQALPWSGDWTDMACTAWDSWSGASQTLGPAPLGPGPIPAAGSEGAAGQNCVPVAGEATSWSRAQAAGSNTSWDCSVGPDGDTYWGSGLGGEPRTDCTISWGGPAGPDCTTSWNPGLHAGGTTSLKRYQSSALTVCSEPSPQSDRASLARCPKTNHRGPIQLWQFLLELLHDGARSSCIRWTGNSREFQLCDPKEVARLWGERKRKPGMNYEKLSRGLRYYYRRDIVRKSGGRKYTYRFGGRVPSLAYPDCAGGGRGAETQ
The procedure, abridged:
as §1

In a further assay the target is T5, ELF3 (Homo sapiens, UniProt P78545 1-371).
T5 sequence: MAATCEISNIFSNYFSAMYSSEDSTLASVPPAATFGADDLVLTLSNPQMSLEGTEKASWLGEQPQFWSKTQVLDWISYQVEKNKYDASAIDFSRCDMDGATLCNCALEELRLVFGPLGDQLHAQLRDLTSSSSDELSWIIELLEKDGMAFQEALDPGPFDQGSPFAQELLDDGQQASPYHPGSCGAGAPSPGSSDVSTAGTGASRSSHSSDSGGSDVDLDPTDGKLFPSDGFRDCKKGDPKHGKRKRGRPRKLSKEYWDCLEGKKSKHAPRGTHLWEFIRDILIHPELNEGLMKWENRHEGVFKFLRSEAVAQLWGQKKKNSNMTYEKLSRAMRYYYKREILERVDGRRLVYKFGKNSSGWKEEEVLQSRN
The procedure, abridged: as §1

The next assay deals with ETV1 (Homo sapiens, UniProt P50549 1-477). The procedure, abridged:
as §1

Chain of ELF4 (Q99607 whole entry): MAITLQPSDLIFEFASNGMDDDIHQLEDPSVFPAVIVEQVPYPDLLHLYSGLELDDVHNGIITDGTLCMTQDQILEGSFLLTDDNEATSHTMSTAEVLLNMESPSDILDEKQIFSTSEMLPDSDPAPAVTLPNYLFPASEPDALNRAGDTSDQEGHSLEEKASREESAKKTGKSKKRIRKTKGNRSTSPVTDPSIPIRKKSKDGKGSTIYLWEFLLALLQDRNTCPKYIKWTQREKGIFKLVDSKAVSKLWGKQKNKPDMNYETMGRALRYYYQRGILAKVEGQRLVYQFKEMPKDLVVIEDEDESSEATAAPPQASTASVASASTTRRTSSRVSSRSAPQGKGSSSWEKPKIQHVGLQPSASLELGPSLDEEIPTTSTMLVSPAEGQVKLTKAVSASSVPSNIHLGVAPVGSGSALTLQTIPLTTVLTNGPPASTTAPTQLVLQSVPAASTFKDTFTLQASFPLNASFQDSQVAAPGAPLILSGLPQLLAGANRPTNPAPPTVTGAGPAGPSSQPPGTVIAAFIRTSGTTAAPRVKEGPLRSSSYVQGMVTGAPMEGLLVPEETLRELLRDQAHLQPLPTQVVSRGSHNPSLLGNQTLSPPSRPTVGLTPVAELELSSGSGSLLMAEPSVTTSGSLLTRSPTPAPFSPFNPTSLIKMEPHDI
Chain of ETV1 (P50549 whole entry): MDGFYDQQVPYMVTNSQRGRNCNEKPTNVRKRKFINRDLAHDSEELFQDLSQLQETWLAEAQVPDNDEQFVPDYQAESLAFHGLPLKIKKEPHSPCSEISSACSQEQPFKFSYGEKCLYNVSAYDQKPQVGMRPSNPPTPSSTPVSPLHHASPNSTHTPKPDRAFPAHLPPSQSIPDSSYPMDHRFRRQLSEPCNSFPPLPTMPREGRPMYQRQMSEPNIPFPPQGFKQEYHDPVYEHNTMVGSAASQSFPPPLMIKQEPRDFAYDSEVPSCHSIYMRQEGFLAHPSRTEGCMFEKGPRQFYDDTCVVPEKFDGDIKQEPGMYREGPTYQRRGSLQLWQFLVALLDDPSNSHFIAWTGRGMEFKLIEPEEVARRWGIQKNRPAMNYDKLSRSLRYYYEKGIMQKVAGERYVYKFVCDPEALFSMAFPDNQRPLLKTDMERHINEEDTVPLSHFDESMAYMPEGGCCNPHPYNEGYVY
Chain of ETV5 (P41161 whole entry): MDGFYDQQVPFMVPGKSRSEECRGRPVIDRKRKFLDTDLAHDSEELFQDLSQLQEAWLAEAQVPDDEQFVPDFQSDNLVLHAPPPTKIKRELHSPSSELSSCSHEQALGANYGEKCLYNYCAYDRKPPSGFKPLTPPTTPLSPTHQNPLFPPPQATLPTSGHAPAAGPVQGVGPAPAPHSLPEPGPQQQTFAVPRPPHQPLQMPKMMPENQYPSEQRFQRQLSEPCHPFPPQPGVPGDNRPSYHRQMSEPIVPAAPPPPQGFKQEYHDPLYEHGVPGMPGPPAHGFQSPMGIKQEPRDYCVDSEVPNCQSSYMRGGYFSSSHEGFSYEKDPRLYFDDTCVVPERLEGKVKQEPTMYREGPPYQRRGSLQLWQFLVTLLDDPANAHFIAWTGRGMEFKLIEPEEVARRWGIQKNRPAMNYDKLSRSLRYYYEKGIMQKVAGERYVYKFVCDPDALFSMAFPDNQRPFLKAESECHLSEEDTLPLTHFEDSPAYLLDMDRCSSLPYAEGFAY

Regarding GCGGAA, the binding signal was 1.34 fold enrichment (6-mer frequency, TF over GST control) with FEV; 1.56 fold enrichment (6-mer frequency, TF over GST control) with ETV5; 1.5 fold enrichment (6-mer frequency, TF over GST control) in the assay with SPIC; 1.21 fold enrichment (6-mer frequency, TF over GST control) with ELF4; 1.05 fold enrichment (6-mer frequency, TF over GST control) in the assay with ELK4; 1.34 fold enrichment (6-mer frequency, TF over GST control) with ETV2. Further, the binding signal with ELF3 was 1.53 fold enrichment (6-mer frequency, TF over GST control); in the assay with ETV1, 1.42 fold enrichment (6-mer frequency, TF over GST control).

For CCCCGG, the binding signal is 1.38 fold enrichment (6-mer frequency, TF over GST control) in the assay with FEV; 1.27 fold enrichment (6-mer frequency, TF over GST control) with ETV5; 1.07 fold enrichment (6-mer frequency, TF over GST control) with SPIC; 1.2 fold enrichment (6-mer frequency, TF over GST control) with ELF4; 1.31 fold enrichment (6-mer frequency, TF over GST control) in the assay with ELK4; 1.24 fold enrichment (6-mer frequency, TF over GST control) with ETV2. The binding signal with ELF3 was 1.09 fold enrichment (6-mer frequency, TF over GST control); with ETV1 it was 1.29 fold enrichment (6-mer frequency, TF over GST control).

In the case of ACACAT, the binding signal is 1.29 fold enrichment (6-mer frequency, TF over GST control) with FEV; 1.19 fold enrichment (6-mer frequency, TF over GST control) with ETV5; 1.17 fold enrichment (6-mer frequency, TF over GST control) in the assay with SPIC; 1.23 fold enrichment (6-mer frequency, TF over GST control) with ELF4; 1.33 fold enrichment (6-mer frequency, TF over GST control) in the assay with ELK4; 1.35 fold enrichment (6-mer frequency, TF over GST control) with ETV2. Further, the binding signal with ELF3 is 1.28 fold enrichment (6-mer frequency, TF over GST control); in the assay with ETV1, 1.23 fold enrichment (6-mer frequency, TF over GST control).

For CGTATC, the binding signal was 1.28 fold enrichment (6-mer frequency, TF over GST control) with FEV; 1.13 fold enrichment (6-mer frequency, TF over GST control) in the assay with ETV5; 1.19 fold enrichment (6-mer frequency, TF over GST control) with SPIC; 1.2 fold enrichment (6-mer frequency, TF over GST control) with ELF4; 1.16 fold enrichment (6-mer frequency, TF over GST control) with ELK4; 1.15 fold enrichment (6-mer frequency, TF over GST control) in the assay with ETV2. Also, the binding signal is 1.13 fold enrichment (6-mer frequency, TF over GST control) in the assay with ELF3 and 1.18 fold enrichment (6-mer frequency, TF over GST control) with ETV1.

TCCGCG: the binding signal with FEV is 1.2 fold enrichment (6-mer frequency, TF over GST control); with ETV5 it was 1.33 fold enrichment (6-mer frequency, TF over GST control); in the assay with SPIC, 1.18 fold enrichment (6-mer frequency, TF over GST control); with ELF4 it was 1.23 fold enrichment (6-mer frequency, TF over GST control); in the assay with ELK4, 1.32 fold enrichment (6-mer frequency, TF over GST control); with ETV2 it was 1.32 fold enrichment (6-mer frequency, TF over GST control). For the same sequence, the binding signal with ELF3 was 1.08 fold enrichment (6-mer frequency, TF over GST control); with ETV1, 1.33 fold enrichment (6-mer frequency, TF over GST control).

ACACAC: the binding signal with FEV is 1.18 fold enrichment (6-mer frequency, TF over GST control); with ETV5 it was 1.15 fold enrichment (6-mer frequency, TF over GST control); with SPIC, 1.23 fold enrichment (6-mer frequency, TF over GST control); with ELF4 it was 1.21 fold enrichment (6-mer frequency, TF over GST control); in the assay with ELK4, 1.21 fold enrichment (6-mer frequency, TF over GST control); in the assay with ETV2, 1.33 fold enrichment (6-mer frequency, TF over GST control). Besides, the binding signal with ELF3 was 1.23 fold enrichment (6-mer frequency, TF over GST control); in the assay with ETV1, 1.17 fold enrichment (6-mer frequency, TF over GST control).

On to GTAGCA, for which the binding signal with FEV was 1.07 fold enrichment (6-mer frequency, TF over GST control); in the assay with ETV5, 1.13 fold enrichment (6-mer frequency, TF over GST control); in the assay with SPIC, 1.16 fold enrichment (6-mer frequency, TF over GST control); with ELF4, 1.07 fold enrichment (6-mer frequency, TF over GST control); with ELK4, 1.06 fold enrichment (6-mer frequency, TF over GST control); with ETV2, 1.11 fold enrichment (6-mer frequency, TF over GST control). For the same sequence, the binding signal in the assay with ELF3 was 1.01 fold enrichment (6-mer frequency, TF over GST control); in the assay with ETV1, 1.11 fold enrichment (6-mer frequency, TF over GST control).
